Each structure is given as a SMILES string. Compounds without any hit were thinned out: in the full panel of roughly 83,000, 20% have a hit.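 Plates (96-well) were seeded with cells, treated with compound at one concentration, and incubated for 48 hours before percent growth was determined.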 Active and inactive are the calls of the source.

This assay concerns EKVX NSCLC. Nature of the assay: NCI-60 one-dose screen, 48 h (100 = growth as untreated, 0 = no growth, -100 = all killed). Particulars: 10 µM unless noted. The protocol:
Growth inhibition of the EKVX human Non-Small Cell Lung tumor cell line is measured as a screen for anti-cancer activity. Cells are grown in 96 well plates and exposed to the test compound for 48 hours. Compounds are tested at a single concentration, which is 10^-5 M for most compounds. The reported endpoint is percent growth (GI% or GIPRCNT), where numbers from 0 - 100% represent growth inhibition, and numbers from -100% - 0 represent cell death. For example, a value of 40 represents 60% growth inhibition. A value of 0 means no net growth occurred over the course of the experiment. A value of -40 indicates 40% of cells at the beginning of the experiment died by the end of the experiment. A value of -100 means all cells are dead at the end of the experiment.
NCI-60 Human Tumor Cell Lines Screen was performed using the standard one-dose NCI protocol, which is described in more detail at https://dtp.cancer.gov/discovery_development/nci-60/default.htm.
Compounds with GIPRCNT values below 10 were considered active. Activity score was based on GIPRCNT using the following formula: […]
Score is 0 for GIPRCNT values of 100 or above, 50 for GIPRCNT values of 0, and 100 for GIPRCNT values of -100.
`C#Cc1ccc(C(=O)NCc2ccc(/C=C/C(=O)c3nccn3C)cc2)cc1`: the growth is 36.4% (inactive).

For the compound `CCC1=Cc2cc(OC)ccc2OC12C=Cc1cc(OC)ccc1O2` (stereo not given), the growth is 46.2% (inactive).

Turning to `COc1ccc(C2CC(c3ccc(Nc4nc(NCCO)nc(N5CCOCC5)n4)cc3)=Nc3c(N)nc(N)nc3N2)cc1` (stereo not given), the growth was 107% (inactive).

For the compound `Cc1cc(C)c2sc(=O)n(Cc3nnc(SCCC(=O)O)o3)c2n1`, the growth is 102% (inactive).

As for `C[C@H]1c2[nH]c3ccccc3c2C[C@H]2C(=O)N(CCCCCCC(=O)NO)CC(=O)N21`, the growth is 85.3% (inactive).

In the case of `O=C1[C@H]2Cc3c([nH]c4ccccc34)[C@@H](c3ccc(Br)cc3)N2C(=O)CN1C1CCN(CC2CCCCC2)CC1`, the growth is -79.2% (active).

For `CN1CCC(n2cc(Nc3ncc4c(=O)n(-c5c(Cl)cccc5Cl)cc(Br)c4n3)cn2)CC1`, the growth was 57.4% (inactive).

Take `O=C1[C@@H]2Cc3c([nH]c4ccccc34)[C@H](c3c(Cl)cccc3Cl)N2C(=O)CN1C1CCN(CC2CCCCC2)CC1`: the growth was 90.7% (inactive).

Consider `COc1ccccc1NCc1cccn1Cc1ccc(F)cc1`, for which the growth is 98% (inactive).

For `Cc1nn(-c2ccccc2)c2ncnc(N/N=C/c3ccccc3)c12`, the growth was 89.6% (inactive).

As for `CS(=O)(=O)Nc1cc(-c2ccc3ncc(C#N)c(N[C@H](CO)c4ccccc4)c3c2)cnc1Cl`, the growth is 66.9% (inactive).

`CCn1c(SCC(=O)Nc2cccc(C(=O)/C=C/c3ccc(Br)cc3)c2)nc2ccccc2c1=O`: the growth was 96.5% (inactive).

Regarding `COc1ccc(-n2c(/C=C3\C(=O)Nc4ccccc43)ccc2CO)cc1`, the growth was 94.7% (inactive).

Take `COc1cc2nc(Cl)nc(Nc3cccc(C4=Nc5c(N)nc(N)nc5NC(c5ccc(Cl)cc5)C4)c3)c2cc1OC` (stereo not given): the growth was 95.3% (inactive).

Turning to `CC(=O)c1ccc(Nc2nc(SCC(C)C)nc(-c3ccccc3)c2C#N)cc1`, the growth was 88.6% (inactive).

With `CCCCCc1ccc(S(=O)(=O)Nc2cccc(-c3csc(NC(=O)CCCCCN4CCN(C)CC4)n3)c2)cc1`, the growth was 71% (inactive).

On to `O=C(NNc1nc2cc(F)ccc2n2c(CN3CCC(O)C3)ccc12)c1cnccn1` (stereo not given), for which the growth was 10.1% (inactive).

For the compound `N/C(=N\C(N)=N\c1nc2ccccc2s1)c1cccc(F)c1`, the growth is 81.4% [5 µM] (inactive).

For the compound `O=C(O)c1ccc(-n2cc(CNc3cc(F)c(F)c(F)c3)c(-c3ccc(F)cc3)n2)cc1`, the growth was 85.6% (inactive).

As to `O=C(Nc1nc2ccc([N+](=O)[O-])cc2s1)Nc1ccccc1Cl`, the growth is 33.6% (inactive).

Take `COc1ccc(Cn2cc3c(c2-c2cc(OC)c(OC)c(OC)c2)CCc2c(CN4CCOCC4)noc2-3)cc1`: the growth was 43.4% (inactive).

As to `CC(C)(O)c1cncc(-c2ccc3ncnc(NCc4ccccc4)c3c2)c1`, the growth is 32.7% (inactive).

For `COc1cc2oc(-c3cccc(N)c3)cc(=O)c2c(OC)c1OC`, the growth was 104% (inactive).

For `COc1ccc(NC(=O)Nc2ccc3c(ccn3C(=O)c3cccc(F)c3)c2)cc1`, the growth was 88% (inactive).

In the case of `C=CC(=O)N1CC=C(c2cc3c(N[C@H](C)c4ccccc4)ncnc3[nH]2)CC1`, the growth is 30.5% (inactive).

Consider `CC(C)(C)n1cc(-c2ccnc(NCCCNS(=O)(=O)c3cccc(F)c3)n2)c(-c2ccc(Cl)c(O)c2)n1`, for which the growth was 80.5% (inactive).

Take `CNC(=O)c1cc(N2CCc3cc(NC(=O)Nc4ccc(Cl)c(C(F)(F)F)c4)ccc32)ccn1`: the growth is 55.1% (inactive).

Take `Nc1nc(Nc2ccccc2SSc2ccccc2Nc2nc(N)nc(-c3ccccc3)n2)nc(-c2ccccc2)n1`: the growth was 47.1% (inactive).

On to `O=C(CN1CCN(c2cc(=O)n(-c3ccccc3)c3ccccc23)CC1)Nc1ccc(F)cc1`, for which the growth was 48.7% (inactive).

On to `CC(=O)c1cc(C(=O)c2ccc(Br)cc2)n2cc(C)cc(C)c12`, for which the growth is 71.7% (inactive).

As to `CCNC(=O)N1CCc2cc(OC)c(OCCc3ccc(OC)c(N)c3)cc2C1c1ccc(C)cc1C` (stereo not given), the growth is 44% (inactive).

Turning to `O=S(=O)(NCCCNc1nccc(-c2[nH]c(-c3ccccc3)nc2-c2ccc(Cl)c(O)c2)n1)c1cccc2ccccc12`, the growth is 46.2% (inactive).

With `NC(N)=Nc1ccc(Oc2cccc(Nc3ccc(Br)c(C(F)(F)F)c3)c2)cn1`, the growth is -68.8% (active).

Take `Clc1ccc(N/N=c2/oc3ccccc3cc2-c2cc3ccccc3[nH]2)cc1`: the growth was 70.2% (inactive).

`Cn1ccnc1C(=O)/C=C/c1ccc(NC(=O)c2c(F)c(F)c(F)c(F)c2F)cc1`: the growth was 99.7% (inactive).

As for `COC(=O)C1(C)CCC[C@]2(C)[C@H]3C[C@H]4C(C(C)C)=C[C@]3(CC[C@@H]12)[C@H]1[C@@H]4[C@@H](OC(=O)c2ccco2)CC[C@@H]1OC(=O)c1ccco1` (stereo not given in full), the growth was 99.1% (inactive).

In the case of `Cc1cc(-c2ccc(Cl)cc2)n(Cc2nnc(SCC(=O)Nc3ccc(S(N)(=O)=O)cc3)n2C2CCCCC2)n1`, the growth is 103% (inactive).

For the compound `COc1ccc2c(c1)c(CC(=O)[Se]CCC#N)c(C)n2C(=O)c1ccc(Cl)cc1`, the growth was -82.5% (active).

Take `CCOc1ccccc1NC1=C(Cl)C(=O)c2nc(C)ccc2C1=O`: the growth is -2.24% (active).

For `CC(c1ccccc1)N1CSc2nc3ncncc3n2C1` (stereo not given), the growth is 84.8% (inactive).

(Values after PubChem BioAssay (NCI).)
